In paper PMC5540273 (PLoS ONE, 2017):

The molecules below were run on ICK.
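Note: kd values determined as follow-up on hits from a single-replicate KINOMEscan panel screen.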

Q: How did the Kd turn out when `CS(=O)(=O)c1ccc(-c2nc3n(c2-c2ccncc2)CCC3)cc1` [SKF-105942] was run?
A: > 10000 nM

Q: With `Cc1cc(N2Cc3ccccc3C2)nc(Nc2ccc(S(=O)(=O)N3CCOCC3)cc2)n1.Cl` [GSK1669917] as the molecule, how does the Kd read?
A: > 10000 nM

Q: With `Cl.NC(=O)c1cccc(Nc2nccc(Nc3ccc(Oc4cccc(Cl)c4)c(Cl)c3)n2)c1` [GW659008] as the molecule, how does the Kd read?
A: > 10000 nM

Q: For `O=C(Nc1n[nH]c2nc(-c3nccs3)c(Br)cc12)C1CCCC1` [SB-742609], which Kd is on record?
A: 220 nM

The molecules below were run on IRAK3.

Q: `Cc1ccc(NC(=O)Nc2cc(C(C)(C)C)nn2-c2ccccc2)cc1` [GSK1014915] was tested. Which Kd did it give?
A: > 10000 nM

Q: How did the Kd turn out when `Cc1ccc(NC(=O)Nc2cccc(Cl)c2)cc1-c1ccc(C(=O)Nc2ccncc2)cc1` [GSK1398468] was run?
A: > 10000 nM

Q: `CS(=O)(=O)c1ccc(-c2c(-c3ncn[nH]3)sc(N3CCOCC3)c2C#N)cc1` was tested. Which Kd did it give?
A: > 10000 nM

Q: With `Cc1ccc(NC(=O)Nc2cccc(C(F)(F)F)c2)cc1` [GSK955403] as the molecule, how does the Kd read?
A: > 10000 nM

Q: How did the Kd turn out when `CCn1c(-c2ccccn2)nc2cnccc21` [SB-736398] was run?
A: 7500 nM

What follows are molecules tested on JAK1(JH2domain-pseudokinase).

Q: Which Kd does the source give for `Cc1cccc(-c2nc(Nc3ccc4[nH]ncc4c3)c3ccccc3n2)n1` [GW857175] here?
A: 650 nM

Q: Which Kd does the source give for `Cc1nnc(-c2ccc3occ(-c4ccc(S(C)=O)cc4)c3c2)[nH]1` (stereo not shown) here?
A: 190 nM

Q: `COc1ccc2nc(-c3cccc(C)n3)nc(Nc3ccncc3)c2c1` [GSK204919] was tested. Which Kd did it give?
A: 260 nM

These molecules were tested on JAK2(JH1domain-catalytic).

Q: Which Kd does the source give for `Cc1cccc(-c2cc(Nc3ccncc3)c3ccccc3n2)n1` [GSK223675] here?
A: > 10000 nM

Q: How did the Kd turn out when `Cl.NC(=O)c1cccc(Nc2nccc(Nc3ccc(Oc4cccc(Cl)c4)c(Cl)c3)n2)c1` [GW659008] was run?
A: 400 nM

Q: How did the Kd turn out when `O=S(=O)(c1ccc(-c2ccnc3[nH]ccc23)cc1)N1CCCC1` [GSK846226] was run?
A: 360 nM

Q: `CSc1nn2c(=O)cc(N3CCOCC3)nc2n1Cc1cccc(C(F)(F)F)c1C` [GSK2363608] was tested. Which Kd did it give?
A: > 10000 nM

Each molecule was assayed on KIT.

Q: How did the Kd turn out when `Cc1ccc(NC(=O)Nc2cc(C(C)(C)C)nn2-c2ccccc2)cc1` [GSK1014915] was run?
A: 260 nM

Q: With `Cc1ccc(NC(=O)Nc2cccc(Cl)c2)cc1-c1ccc(C(=O)Nc2ccncc2)cc1` [GSK1398468] as the molecule, how does the Kd read?
A: 180 nM

Q: `Cc1ccc(NC(=O)Nc2cccc(C(F)(F)F)c2)cc1` [GSK955403] was tested. Which Kd did it give?
A: 240 nM
